# Measurements: PubChem BioAssay
# Active and inactive are the calls of the source.
# Assays:
# Albumin (Bos taurus) = Albumin (Bos taurus) (UniProt P02769); assay: compounds binding labelled BSA control protein – biochemical, small-molecule microarray, Alexa647 label, 635/667 nm fluorescence, artefact control for SMM control protein annotation, profiling panel (AID 1118); conditions: BSA-A647 binding, fluorescence 635 nm, higher = more signal;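 further: score merges 667 nm emission intensity and signal-to-noise per printed compound spot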
# Chain of Albumin (Bos taurus) (P02769 whole entry, looked up): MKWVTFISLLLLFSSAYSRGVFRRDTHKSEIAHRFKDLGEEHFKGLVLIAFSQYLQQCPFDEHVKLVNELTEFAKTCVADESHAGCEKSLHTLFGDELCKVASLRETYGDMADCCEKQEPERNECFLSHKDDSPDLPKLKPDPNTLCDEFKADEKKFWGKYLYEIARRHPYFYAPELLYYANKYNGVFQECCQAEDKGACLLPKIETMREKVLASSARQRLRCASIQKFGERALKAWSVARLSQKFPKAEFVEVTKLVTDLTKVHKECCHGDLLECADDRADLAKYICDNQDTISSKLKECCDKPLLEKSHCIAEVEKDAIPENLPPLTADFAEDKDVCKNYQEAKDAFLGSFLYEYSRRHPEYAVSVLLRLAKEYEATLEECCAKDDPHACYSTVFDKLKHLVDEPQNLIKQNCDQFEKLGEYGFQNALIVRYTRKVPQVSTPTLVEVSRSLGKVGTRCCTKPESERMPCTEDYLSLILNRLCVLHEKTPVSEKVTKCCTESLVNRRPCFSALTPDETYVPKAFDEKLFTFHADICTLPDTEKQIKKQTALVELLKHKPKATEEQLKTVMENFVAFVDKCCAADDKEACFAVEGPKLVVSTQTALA
# [1] = probe aXIP binding to arrayed compounds – biochemical, NeuroSMM set, 635/667 nm fluorescence, primary screen (AID 1119); conditions: small-molecule microarray, higher = more signal, called active from +8 up or from −8 down;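 further: probe is the protein aXip251-270 applied at 1 µg/mL to compound-printed slides; binding of probe to printed compounds measured as 667 nm fluorescence plus signal to noise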
# [2] = probe aNOTCH3 binding on compound microarray – biochemical, small-molecule microarray, 635/667 nm fluorescence, primary screen (AID 1120); conditions: higher = more signal;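 further: probe is a biotin-tagged antibody raised against NOTCH3 rather than NOTCH3 protein; score merges spot fluorescence near 667 nm with spot signal to noise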
# [3] = probe aNOTCH2 binding on compound microarray – biochemical, small-molecule microarray, 635/667 nm fluorescence, primary screen (AID 1121); conditions: higher = more signal;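 further: score merges feature fluorescence read at 667 nm with its signal to noise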
# [4] = target: Carbonic anhydrase 2 (Homo sapiens) (UniProt P00918); assay: compounds binding carbonic anhydrase 2 – biochemical, small-molecule microarray, Alexa647-labelled CAII, profiling panel (AID 1122); conditions: CAII-A647 binding fluorescence, higher = more signal
# [5] = COS7 lysate on small-molecule microarray, probe aHis, 635 nm (AID 1123); conditions: COS7 cell lysate, fluorescence, higher = more signal;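 further: z-score combines 667nm fluorescence intensity with signal-to-noise per printed compound spot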
# [6] = probe aLAP1 signal on lysate-treated microarray – cell lysate, small-molecule microarray, COS7 lysate, primary screen (AID 1124); conditions: probe aLAP1, fluorescence, higher = more signal;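 further: lysate comes from COS7 cells expressing LAP1 and is applied at 0.3 µg/mL; score merges spot fluorescence near 667 nm with signal-to-noise over triplicate slides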
# Sam68 (KHDRBS1) = assay: compounds binding KHDRBS1 protein – biochemical, small-molecule microarray, 635 nm fluorescence, primary screen (AID 1125); conditions: higher = more signal;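 further: score merges 667 nm channel intensity with signal to noise over triplicate slides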
# [7] = tested on: Chordin-like protein 2 (CHRDL2); assay: compounds binding chordin-like 2 – biochemical, small-molecule microarray, 635 nm fluorescence, primary screen (AID 1126); conditions: fluorescence 635 nm, higher = more signal;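 further: printed compound slides probed with Chrdl2 protein at 4 µg/mL for 1 h at 4 C; score merges 667 nm emission intensity with signal to noise over three replicate slides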
# [8] = target: Concanavalin-A (Canavalia ensiformis) (UniProt P02866); assay: compounds binding concanavalin A lectin – biochemical, small-molecule microarray, Alexa647 label, 635 nm, artefact control for SMM control protein annotation, primary screen (AID 1127); conditions: ConA-A647 binding fluorescence, higher = more signal;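 further: z combines 667 nm emission intensity with signal-to-noise across three replicate slides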
# Chain of Concanavalin-A (Canavalia ensiformis) (P02866 whole entry, looked up): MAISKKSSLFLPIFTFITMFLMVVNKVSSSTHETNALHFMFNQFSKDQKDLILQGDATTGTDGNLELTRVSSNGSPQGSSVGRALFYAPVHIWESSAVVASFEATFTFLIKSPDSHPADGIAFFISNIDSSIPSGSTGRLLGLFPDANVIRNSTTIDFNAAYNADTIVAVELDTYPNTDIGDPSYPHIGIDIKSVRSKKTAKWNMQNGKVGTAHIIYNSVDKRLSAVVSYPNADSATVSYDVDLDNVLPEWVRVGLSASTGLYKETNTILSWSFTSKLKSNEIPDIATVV
Structure (SMILES),composite z-score (Albumin (Bos taurus)),composite Z-score [1],composite z-score [2],composite z-score [3],composite z-score [4],composite z-score [5],composite z-score [6],composite z-score (Sam68 (KHDRBS1)),composite z-score [7],composite z-score [8]
COC(=O)[C@@H]1CC[C@H](C)[C@@H](c2ccc(C)cc2)N1C(=O)c1ccc(C=NO[C@H](C)c2cn([C@H](CO)Cc3ccccc3)nn2)cc1,0.279,0.402 (inactive),0.217,0.111,0.233,-0.141,0.452,1.02,0.684,0.653
CCOC(=O)NN=C1C[C@@H](O)[C@@H](O)[C@@H]2[C@@H]3C(=O)N([C@@H](C)c4ccccc4)C(=O)[C@@H]3CC[C@@H]12,-0.899,-0.491 (inactive),0.119,-0.0968,-0.0526,-0.374,0.129,1.23,1.02,-1.09
CC=CC1=C(CO)C(=O)[C@@H]2O[C@@H]2C1=O,-0.651,0.833 (inactive),-0.109,-0.102,0.298,-0.91,-0.724,-0.533,1.45,-0.579
COC(=O)CC=C[C@H](C)[C@@H](OCc1cccc(Br)c1)[C@@H](C)[C@H](OC)C1CCCCC1,-1.15,0.143 (inactive),-0.0914,-0.124,0.0679,-0.504,-0.0998,-0.446,0.652,-1.23
CCOC(=O)[C@H](CC(C)C)NC(=O)CCC1CC(OC(=O)NCc2cccc3ccccc23)CC2(CCCC(COC(=O)NCCCN3CCCC3=O)O2)O1 (stereo not given in full),0.247,-0.122 (inactive),-0.0328,-0.108,0.581,0.444,-0.0183,1.29,0.256,0.832
CO[C@@H]1COC(=O)[C@@H]2CCCN2C(=O)[C@@H](C)COC(=O)CC=C[C@H]1C,0.0417,-0.235 (inactive),-0.0362,-0.14,0.299,0.148,0.0496,1.2,0.695,0.325
COc1ccc(O[C@H]2C=C[C@@H](c3ccccc3)O[C@@H]2COC(=O)CCC(C)=NO[C@@H]2O[C@H](COC(C)=O)[C@@H](OC(C)=O)[C@H](OC(C)=O)[C@H]2OC(C)=O)cc1,0.303,-0.211 (inactive),0.0322,-0.211,-0.0481,0.752,0.0839,1.32,0.786,0.544
CCOC(=O)[C@H](Cc1ccccc1)NC(=O)CCC1CC(OC(=O)NCCc2ccc(F)cc2)CC2(CCCC(COC(=O)NCCOC)O2)O1 (stereo not given in full),0.257,0.0225 (inactive),0.0525,-0.157,0.0121,1.07,0.148,1.32,0.657,0.404
CCC(=O)[C@@]1(O)C(=O)N2C(=C3C(=O)OCC[C@@H]31)N(Cc1ccccc1)C(C)=C(C(=O)OC)[C@H]2c1ccccc1,-0.111,0.256 (inactive),0.0597,-0.158,-0.109,0.0028,0.137,0.431,0.627,0.602
CCOC(=O)[C@H](CC(C)C)NC(=O)CCC1CC(OC(=O)NCc2cccc3ccccc23)CC2(CCCC(COC(=O)NCCC(C)C)O2)O1 (stereo not given in full),0.352,-0.136 (inactive),-0.147,-0.153,0.562,0.795,-0.104,-0.0361,0.443,0.0178
CCN1C(=O)[C@H]2[C@H]3[C@H](O)[C@H](O)CC(=NOC[C@H]4O[C@H](c5ccccc5)C=C[C@@H]4Oc4ccc(OC)cc4)[C@@H]3CC[C@H]2C1=O,0.741,0.246 (inactive),0.0311,-0.0274,0.353,0.383,0.106,1.16,0.514,0.817
COC(=O)[C@H](C)NC(=O)CCC1CC(OC(=O)NCc2ccc3c(c2)OCO3)CC2(CCCC(COC(=O)NCCc3ccccc3OC)O2)O1 (stereo not given in full),0.159,0.0923 (inactive),-0.125,-0.0646,0.472,1.36,0.117,0.735,-0.0443,-0.706
CC(C)CON=C1C[C@@H](O)[C@@H](O)[C@@H]2[C@@H]3C(=O)N(C[C@@H]4CCCO4)C(=O)[C@@H]3CC[C@@H]12,0.268,0.223 (inactive),-0.0967,-0.14,0.165,0.421,0.419,0.12,-0.39,-0.339
COC(=O)[C@H](C)NC(=O)CCC1CC(OC(=O)NCc2ccc3c(c2)OCO3)CC2(CCCC(COC(=O)NCC(c3ccccc3)c3ccccc3)O2)O1 (stereo not given in full),0.409,0.265 (inactive),0.0159,-0.123,0.478,1.29,0.165,1.29,0.738,1.12
CC1O[C@H]2C3=C(C(=O)[C@@H]4O[C@@H]4[C@H]3O)[C@@H]1C1[C@@H](C)OC=C3[C@H](O)C4O[C@@H]4C(=NOCc4ccccc4)[C@]312 (stereo not given in full),-0.26,0.0463 (inactive),-0.125,-0.14,-0.279,0.355,-0.136,-0.221,0.0959,-0.207
COC(=O)C=CCCc1coc(C=CCNC(=O)OC)n1,0.266,0.103 (inactive),0.482,0.16,0.492,0.32,0.146,0.654,1.34,-0.0726
CO[C@H]1COC(=O)[C@@H]2CCCN2C(=O)CC=C[C@@H](C)[C@H](OC)COC(=O)[C@@H](OCc2ccccc2)C=C[C@@H]1C,-0.761,-1.04 (inactive),0.114,-0.115,-0.499,-0.756,-0.549,-0.11,1.33,-0.4
COC(=O)CC=C[C@@H](C)[C@@H](C=NO[C@@H]1O[C@H](COC(C)=O)[C@@H](OC(C)=O)[C@H](OC(C)=O)[C@H]1OC(C)=O)NS(=O)(=O)c1ccc(C)cc1,-0.228,0.504 (inactive),-0.0111,-0.0984,-0.701,-0.323,-0.045,0.682,-0.051,-0.909
CO[C@@H]1COC(=O)CC=C[C@@H](C)[C@@H]2C=C[C@H](O)[C@@H](COC(=O)CC=C[C@H]1C)O2,-0.806,0.718 (inactive),-0.124,-0.166,-0.257,-1.01,0.146,0.141,1.14,-0.629
CCCCc1nc2c(c3c1C[C@H](C)OC3)CN(CCOc1ccccc1)CC2,0.674,0.202 (inactive),0.058,-0.11,0.221,0.686,0.135,1.06,0.726,0.975
CC(=O)OC[C@H]1O[C@H](CCON=C2[C@H]3CCn4c(=O)n(-c5ccccc5)c(=O)n4[C@H]3[C@H](O)[C@@H]3O[C@H]23)C=C[C@@H]1OC(C)=O,0.378,0.22 (inactive),0.348,0.088,0.127,0.343,-0.0654,0.283,0.47,-0.0333
CCOC(=O)[C@H](CC(C)C)NC(=O)CCC1CC(OC(=O)NCc2ccc3c(c2)OCO3)CC2(CCCC(COC(=O)NCC(c3ccccc3)c3ccccc3)O2)O1 (stereo not given in full),0.23,0.142 (inactive),0.0876,-0.147,0.538,0.674,-0.144,0.714,0.0432,1.09
CC(CCN1CCCCc2nc(C)c(C)cc21)=NO[C@@H](C)c1cn([C@H](CO)Cc2ccccc2)nn1,0.779,0.364 (inactive),0.0833,-0.14,0.464,-0.01,-0.248,0.719,0.953,0.249
O=C1C[C@@H](O)[C@@H](O)[C@@H]2[C@@H]3C(=O)N(C[C@@H]4CCCO4)C(=O)[C@@H]3CC[C@@H]12,-0.0039,-0.286 (inactive),0.0547,-0.111,-0.0061,0.725,0.181,0.666,0.348,0.852
CCCNC(=O)OC[C@H]1O[C@H](CCON=C(C)CCC(=O)OC[C@H]2O[C@H](c3ccccc3)C=C[C@@H]2Oc2ccc(OC)cc2)C=C[C@@H]1Oc1ccc(OC)cc1,0.161,-0.0662 (inactive),-0.0762,-0.14,-0.459,-0.528,-0.155,-1.25,-0.181,-0.721
COCOc1ccc(Br)cc1C(=O)[C@@H]1O[C@H]1c1cccc(OC)c1,0.591,0.374 (inactive),-0.122,-0.108,0.041,0.696,0.0365,-0.395,0.589,-1.26
O=C1CCCC=C1C(CCc1ccccc1)OC(=O)c1ccc(Br)cc1 (stereo not given),-0.457,-0.727 (inactive),-0.104,-0.146,-0.475,0.214,-0.815,-1.4,0.388,-0.612
O=C1OCCC=C1C(O)CCc1ccccc1 (stereo not given),-0.561,0.149 (inactive),-0.158,-0.145,0.192,-0.215,0.181,-0.0924,0.575,-0.0631
C=CC[C@@H]1C=C[C@H](ON=C[C@@H](C)[C@H](OCc2ccccc2)C(C)C)[C@@H](CO)O1,0.744,-0.315 (inactive),-0.276,-0.221,-0.115,0.502,0.103,0.0186,0.157,-0.817
C[C@@H]1CC[C@H]2C(=O)O[C@@H](Cc3ccccc3)CN2[C@H]1c1ccc(Br)cc1,0.126,-0.358 (inactive),-0.0997,-0.106,0.512,0.871,0.912,1.06,0.227,0.266
